Compound activity from PubChem BioAssay.
The list is not random: actives were taken first. Their share in the collection is about 7.9%.
HCMV inh: blocks human cytomegalovirus replication. activity change, negative = inhibition, % at 57.5 µM. 410,000 tested, 4.5% active. HFF cells, HCMV-luciferase reporter, 72 h; stronger effect = lower value; in the data active = activity change below about -60%; inconclusive = no clear call, values can overlap the other calls; inactive = above about -39%
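Screen run at 2 compound doses on HFFs infected with reporter HCMV, MOI 1 PFU/cell. Luciferase activity from cell lysates at 72 h post infection gave inhibition relative to buffer-only and Salinomycin wells.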
FMDV antiviral: antivirals against foot and mouth disease virus | FMDV antiviral cell-based qHTS | Potency, µM (series often up to 57.9 µM), inactives show at the top dose activity change, negative = inhibition, most hits filed as inhibitors | 410,000 tested, 1.2% active; calls by dose curve; tested in HEK293T cells; note: read-out not given here; potency is the fitted concentration of half-maximal effect; nearly all actives have a fitted effect of over 45% in size
HCV inh: HCV inhibition. Huh7.5.1 HCVcc-Cre infection, luciferase reporter, 44 h. Potency, µM (series often up to 41.8 µM), inactives show top-dose activity change, negative = inhibition, hits mostly inhibitors. 340,000 tested, 3.4% active; active = well fitted inhibition curve with a large enough effect; inconclusive = small, poorly fitted or top-dose-only effect, or another doubt; inactive = no such curve, though single readings can be large or run the other way; note: potency is the fitted concentration of half-maximal effect
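A cell-based infection assay in which seeded cells (1,000 per well) receive test compound after 4 h, are inoculated with HCVcc-Cre at approximately 0.5 moi, and are incubated 44 h before luminescence detection.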
Lassa entry inh: inhibitors of Lassa virus binding or cell entry; AID 540256; Potency, µM (doses to about 37.9 µM), without a hit: top-dose activity change, negative = inhibition, actives largely listed as inhibitors; 300,000 tested, 1.2% active; Lassa virus pseudotype entry inhibition, cell reporter; calls by dose curve; tested in HEK293 cells; note: potency is the fitted concentration of half-maximal effect; nearly all actives have a fitted effect of over 50% in size
Marburg entry inh: Marburg virus entry inhibition; Marburg virus pseudotyped entry inhibition, cell reporter; Potency, µM (series often up to 37.8 µM), without a hit: at the highest dose activity change, negative = inhibition, actives largely listed as inhibitors; 300,000 tested, 1.8% active; AID 540276; calls by dose curve; tested in HEK293 cells; note: potency is the fitted concentration of half-maximal effect
Starred values were filed as active, the others as inactive; ? = inconclusive; / = not tested or not shown; [ ] = remark or other dose. % is set by controls: 0 for no effect and ±100 for the full control effect.

SMILES	HCMV inh	FMDV antiviral	HCV inh	Lassa entry inh	Marburg entry inh
CCN1C(=O)[C@@H]2[C@H]3[C@H](O)[C@H](O)CC(=NOC[C@@H](O)COCc4ccco4)[C@@H]3CC[C@H]2C1=O	/	/	/	/	-22%[14.2 µM]
COc1ccc(NS(=O)(=O)c2cc(NC(=O)C(CC(C)C)NC(N)=O)ccc2N2CCOCC2)cc1 (stereo not drawn)	-68*	32%	9%	/	/
COc1ccc(NC(=O)c2ccc(Cl)c(S(=O)(=O)N3CCc4ccccc4C3)c2)cn1	-104*	20µM*	11µM*	?	?
NC(=S)N/N=C/c1ccc2cccc(OCc3ccccc3)c2n1	-68*	-22%	11µM*	?	?
O=C(c1ccccc1Br)N(Cc1ccccc1)c1ccccc1	-62*	-30%	-20%	?	?
Cc1cccc(Cn2nnc3c(=O)[nH]c(C4CCCN(C(=O)c5ccc(C(C)(C)C)cc5)C4)nc32)c1 (stereo not drawn)	-70*	?	/	-15%[46.1 µM]	?
O=C(COC(=O)c1cccnc1)Nc1ccc2c(c1)OCO2	-84*	2%	9%	/	/
Cn1cccc1-c1cc2n(n1)CCC(=O)N2CCCC(=O)NCc1cccc(Cl)c1	0	-3%	/	-7%[46.1 µM]	/
O=[N+]([O-])c1ccc(NN=C(Oc2ccccc2)c2ccc([N+](=O)[O-])cc2)cc1	-70*	-12%	/	/	/
COc1ccc(NC(=O)c2cccc3c2C(=O)c2ccc(-c4ccc(F)cc4OCc4ccccc4)cc2S3(=O)=O)cc1	-64*	-2%	-6%	/	/
Cc1occc1C(=O)N1CCCC(Nc2ccc(C(C)C)cc2)C1 (stereo not drawn)	-65*	0%	-14%	7%	?
Oc1ccc(N2CCN(C(=S)NCCc3ccccc3)CC2)cc1	-70*	65%	?	?	?
CCOCCCNC(=S)N1CCN(c2nc(-c3ccccc3)cs2)CC1	-86*	?	10µM*	/	/
CCOC(=O)C1(Cc2ccc(Cl)cc2)CCN(C(=O)c2sc(C)nc2C)CC1	-76*	32µM*	11µM*	/	/
COc1ccc(OC)c2sc(NC(=O)C3CC3)nc12	39	-18%	?	/	/
CCOC(=O)c1ccc(N2CCOCC2)c(NC(=O)c2c(-c3ccccc3)noc2C)c1	-5	-13%	?	?	1.8µM*
COc1ccccc1NS(=O)(=O)c1ccc2ccccc2c1	-25	16%	-20%	/	/
O=C(CSc1cccc[n+]1[O-])Nc1ccc(N2CCOCC2)cc1	-17	/	/	/	/
CCn1c(=NC(=O)C2COc3ccccc3O2)sc2c(OC)ccc(OC)c21 (stereo not drawn)	-36	12%	11µM*	/	/
CCC1C(=O)NCCN1Cc1ccc2c(c1)CN(Cc1cc(OC)ccc1OC)CCO2 (stereo not drawn)	/	-14%	/	/	/
CCCC(C(=O)NC1CCCC1)N(C(=O)Cn1nnc(-c2ccc(C)o2)n1)C1CCCC1 (stereo not drawn)	8	-13%	-15%	?	26µM*
COc1ccc(CNC(=O)Cn2ccc3cc(S(=O)(=O)N4CCCCC4)ccc32)c(OC)c1	6	-10%	/	?	/
Cc1cc(C(=O)COc2cc(F)ccc2[N+](=O)[O-])c(C)n1CC1CCCO1 (stereo not drawn)	-66*	-6%	5%	/	/
Cc1cc(C)cc(-n2nnc(-c3nc(-c4ccccc4F)no3)c2C)c1	-17	31%	/	?	/
CCOc1cccc(CN2CCCC(CNC(=O)c3cccc(OC)c3OC)C2)c1 (stereo not drawn)	65	-1%	-10%	-4%[46.1 µM]	2%[46.1 µM]
SMILES	HCMV inh	FMDV antiviral	HCV inh	Lassa entry inh	Marburg entry inh
N/C(Cc1ccc([N+](=O)[O-])cc1)=N\OC(=O)COc1ccccc1Cl	-102*	20%	2%	6%	21%
CCCn1c(CCC(=O)Nc2cccc(C)c2C)nc2cccnc21	11	-9%	/	1%[46.1 µM]	3%[46.1 µM]
O=C(/C=C/c1ccc(F)cc1)NC(=S)N1CCCCC1c1cccnc1 (stereo not drawn)	-11	14%	-6%	14%	8%[46.1 µM]
CN1/C(=C\C(=O)COC(=O)C2COc3ccccc3O2)C(C)(C)c2ccccc21 (stereo not drawn)	/	-10%	2%	5%	-7%[46.1 µM]
Cc1ccc(NC(=O)CCS(=O)(=O)c2cccc3nsnc23)c(C)c1	2	10%	/	7%[46.1 µM]	18%[46.1 µM]
Cc1cccc(Sc2ccc([N+](=O)[O-])cc2[N+](=O)[O-])n1	-72*	?	-27%	-26%	-29%
Cc1cccc(C)c1OCCCn1c(CCNC(=O)C2CCCCC2)nc2ccccc21	24	-16%	/	?	-17%[46.1 µM]
COc1ccc(OCc2cc(C(=O)NCc3nc(C)cs3)no2)c(Cl)c1	52	46%	/	-22%	-8%
COc1ccccc1NS(=O)(=O)c1cc(NC(=O)c2[nH]c(C)c(C(C)=O)c2C)ccc1N1CCOCC1	-90*	16%	?	/	/
